The full data set covers some 8,800 targets. This sample favours those with a hit. About 0.5% of all pairs of compound and target were hits.
Experiments:
Assay in all cases: log2 fold change, soluble protein after heating vs DMSO (PISA); higher = thermal stabilisation; K562 lysate, 10 uM; active = over 0.2 and 3.5 SD of the protein, either way, in both replicates (recomputed)
alvocidib = compound: CN1CC[C@H](c2c(O)cc(O)c3c(=O)cc(-c4ccccc4Cl)oc23)[C@H](O)C1 [alvocidib]
Outline: (§1)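 Log-two fold change in thermal stability relative to solvent controls is reported from duplicates. For each sample, crude K562 extract from dounce-homogenised pellets in PBS pH 7.4 with 1 mM MgCl2, at 1 mg/mL protein, was treated with 10 μM compound for 30 min. Aliquots heated for 3 min across 48°C-58°C were pooled, brought to 0.5% NP-40 at 4°C and cleared at 21,000xg for 90 min. The supernatant was quantified by TMTpro 16plex LC-MS/MS with channel sums equalised.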

Tubastatin A = compound: CN1CCc2c(c3ccccc3n2Cc2ccc(C(=O)NO)cc2)C1 [Tubastatin A]
Outline: as §1

[1] = compound: CNC(=O)C1=CC=CC=C1NC2=NC(=NC=C2Cl)NC3=C(C=C(C=C3)N4CCOCC4)OC
Outline: as §1

[2] = compound: CNc1nc(-c2ccc3c(N)n[nH]c3c2)cc(N2C[C@@H](C(=O)NC3CCCCC3)CC[C@H]2C)n1
Outline: as §1

encorafenib = compound: COC(=O)N[C@@H](C)CNc1nccc(-c2cn(C(C)C)nc2-c2cc(Cl)cc(NS(C)(=O)=O)c2F)n1 [encorafenib]
Outline: as §1

[3] = compound: COC(=O)[C@H](CCSC)NC(=O)C1=C(C=C(C=C1)NC[C@H](CS)N)C2=CC=CC=C2
Outline: as §1

alisertib = compound: COc1cc(Nc2ncc3c(n2)-c2ccc(Cl)cc2C(c2c(F)cccc2OC)=NC3)ccc1C(=O)O [alisertib]
Outline: as §1

[4] = compound: COc1cc2nc(-c3cc(F)ccc3O)nc(N[C@@H]3CNC[C@H]3C(C)(C)O)c2cc1OC
Outline: as §1

gefitinib = compound: COc1cc2ncnc(Nc3ccc(F)c(Cl)c3)c2cc1OCCCN1CCOCC1 [gefitinib]
Outline: as §1

defactinib = compound: CNC(=O)c1ccc(Nc2ncc(C(F)(F)F)c(NCc3nccnc3N(C)S(C)(=O)=O)n2)cc1 [defactinib]
Outline: as §1

Measured: log2 fold change

C9orf72 (UniProt Q96LT7)
active: [3] 0.259
inactive: alvocidib 0.001 | Tubastatin A 0 | [1] -0.036 | [2] 0.058 | encorafenib 0.125 | alisertib 0.014 | [4] 0.102 | gefitinib -0.106

CENPV (UniProt Q7Z7K6)
inactive: alvocidib -0.15 | Tubastatin A -0.458 | defactinib 0.117 | encorafenib 0.323 | [3] -0.045 | alisertib -0.205 | gefitinib 0.789

CASP7 isoform 3 (UniProt P55210)
active: [3] 0.379
inactive: Tubastatin A -0.051 | [1] -0.016 | [2] -0.059 | encorafenib 0.16 | alisertib -0.058 | [4] 0.079 | gefitinib 0.108

C3AR1 (UniProt Q16581)
inactive: alvocidib 0.055 | alisertib 0.358 | gefitinib 0.053

CCP110 (UniProt O43303)
inactive: Tubastatin A -0.045 | [1] -0.115 | defactinib 0.181 | [2] 0.008 | encorafenib 0.075 | [3] 0.125

ATG4D (UniProt Q86TL0)
inactive: Tubastatin A -0.09 | [2] -0.008 | encorafenib -0.031 | [3] -0.155

CEP41 (UniProt Q9BYV8)
inactive: alvocidib 0.042 | [1] 0.083 | defactinib 0.015 | [2] 0.073 | encorafenib 0.001 | [3] -0.139 | alisertib 0.029 | [4] -0.059 | gefitinib 0.011

CAMK2B (UniProt Q13554)
inactive: alvocidib 0.318 | Tubastatin A -0.035 | defactinib 0.009 | [2] -0.069 | encorafenib -0.045 | [3] 0.067 | alisertib 0.001 | [4] -0.005 | gefitinib 0.026

CCND3 (UniProt P30281)
inactive: alvocidib 0.144 | Tubastatin A -0.001 | [1] 0.024 | [2] 0.037 | encorafenib 0.081 | [3] -0.128 | alisertib 0.073 | gefitinib 0.201

BICRA (UniProt Q9NZM4)
inactive: alvocidib -0.113 | Tubastatin A 0.335 | [1] 0.101 | [4] 0.132
active: [2] 0.884

ATE1 (UniProt O95260)
inactive: alvocidib -0.024 | [4] 0.044

CHCHD7 isoform 4 (UniProt Q9BUK0)
UniProt Q9BUK0, sequence (Q9BUK0 whole entry, looked up): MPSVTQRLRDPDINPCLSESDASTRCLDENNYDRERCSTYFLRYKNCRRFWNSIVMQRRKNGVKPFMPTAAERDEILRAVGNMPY
inactive: alvocidib -0.097 | Tubastatin A 0.082 | defactinib -0.009 | [2] -0.141 | encorafenib 0.005 | [3] -0.003 | alisertib 0.177 | [4] 0.027 | gefitinib 0.118

CANX (UniProt D6RHJ3)
inactive: defactinib 0.174 | alisertib 0.068 | [4] 0.07 | gefitinib -0.242

BUD13 (UniProt Q9BRD0)
inactive: alvocidib 0.033 | Tubastatin A -0.015 | [1] -0.022 | [2] 0.068 | encorafenib 0.007 | [3] 0.004 | alisertib 0.017 | gefitinib 0.108

C16orf70 (UniProt Q9BSU1)
UniProt Q9BSU1, sequence (Q9BSU1 whole entry, looked up): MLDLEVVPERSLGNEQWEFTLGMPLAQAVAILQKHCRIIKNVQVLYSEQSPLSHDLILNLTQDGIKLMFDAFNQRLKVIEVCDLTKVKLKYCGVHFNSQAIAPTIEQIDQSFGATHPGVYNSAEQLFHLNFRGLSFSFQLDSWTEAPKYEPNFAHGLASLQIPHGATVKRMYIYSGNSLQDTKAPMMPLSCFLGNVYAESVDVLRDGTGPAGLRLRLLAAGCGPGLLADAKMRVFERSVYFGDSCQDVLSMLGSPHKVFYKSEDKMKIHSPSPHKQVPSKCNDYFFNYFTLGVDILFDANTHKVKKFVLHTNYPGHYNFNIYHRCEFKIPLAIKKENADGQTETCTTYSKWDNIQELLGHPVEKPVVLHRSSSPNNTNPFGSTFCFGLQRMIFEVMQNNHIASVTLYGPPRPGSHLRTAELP
inactive: Tubastatin A 0.075 | [1] 0.082 | defactinib 0.216 | [2] -0.005 | encorafenib 0.04 | [3] -0.135 | [4] 0.076

CDC14A isoform 2 (UniProt Q9UNH5)
inactive: Tubastatin A 0.272 | alisertib 0.075 | [4] 0.019 | gefitinib 0.078

BRD3 (UniProt Q15059)
inactive: alvocidib -0.059 | [1] 0.105 | defactinib 0.017 | [2] 0.09 | encorafenib -0.016 | [3] 0.018 | alisertib -0.003 | [4] -0.015 | gefitinib -0.15

BMT2 (UniProt Q1RMZ1)
inactive: alvocidib -0.004 | alisertib 0.025 | gefitinib -0.27

BRAF, A0A2R8Y8E0
inactive: defactinib -0.029 | encorafenib 1.3 | [3] 0.076

CDCA8 (UniProt Q53HL2)
inactive: alvocidib 0.091 | [1] 0.054 | defactinib 0.144 | [2] -0.061 | encorafenib 0.003 | [3] -0.044 | alisertib 0.034 | gefitinib 0.04

CAD (UniProt H7BZB3)
inactive: alvocidib 0.005 | [1] 0.28 | defactinib 0.036 | encorafenib 0.113 | [3] 0.059

ATPSCKMT (UniProt Q6P4H8)
UniProt Q6P4H8, sequence (Q6P4H8 whole entry, looked up): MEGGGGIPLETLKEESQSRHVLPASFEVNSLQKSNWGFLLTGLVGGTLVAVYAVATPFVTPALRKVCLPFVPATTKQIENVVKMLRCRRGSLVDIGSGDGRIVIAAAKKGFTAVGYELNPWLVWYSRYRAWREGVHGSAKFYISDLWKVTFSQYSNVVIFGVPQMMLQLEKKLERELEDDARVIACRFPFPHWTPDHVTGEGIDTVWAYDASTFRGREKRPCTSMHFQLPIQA
active: Tubastatin A -0.368
inactive: [2] -0.027 | encorafenib -0.176 | [3] 0.17

CDC25A (UniProt P30304)
inactive: [1] -0.121 | [2] 0.035 | alisertib 0.005 | [4] 0.019 | gefitinib -0.002
active: Tubastatin A -0.406

BAHCC1 (UniProt Q9P281)
inactive: alvocidib -0.569 | [1] -0.135 | defactinib -0.208 | [2] -0.054 | encorafenib 0.038 | [3] -0.024 | alisertib 0.085 | [4] 0.076 | gefitinib 0.095

CCDC130 (UniProt P13994)
UniProt P13994, sequence (P13994 whole entry, looked up): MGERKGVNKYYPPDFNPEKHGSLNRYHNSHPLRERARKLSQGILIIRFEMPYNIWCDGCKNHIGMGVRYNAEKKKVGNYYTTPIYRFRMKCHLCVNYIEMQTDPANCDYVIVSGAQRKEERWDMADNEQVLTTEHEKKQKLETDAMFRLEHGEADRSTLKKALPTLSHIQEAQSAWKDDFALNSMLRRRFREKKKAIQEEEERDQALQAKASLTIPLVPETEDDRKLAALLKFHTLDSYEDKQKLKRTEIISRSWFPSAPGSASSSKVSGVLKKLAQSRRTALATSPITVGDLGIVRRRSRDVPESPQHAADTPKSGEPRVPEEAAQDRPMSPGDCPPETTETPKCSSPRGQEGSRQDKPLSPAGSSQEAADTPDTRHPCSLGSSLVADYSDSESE
inactive: Tubastatin A -0.066 | [1] -0.275 | encorafenib -0.015 | [3] 0.09

C15orf39 (UniProt Q6ZRI6)
UniProt Q6ZRI6, sequence (Q6ZRI6 whole entry, looked up): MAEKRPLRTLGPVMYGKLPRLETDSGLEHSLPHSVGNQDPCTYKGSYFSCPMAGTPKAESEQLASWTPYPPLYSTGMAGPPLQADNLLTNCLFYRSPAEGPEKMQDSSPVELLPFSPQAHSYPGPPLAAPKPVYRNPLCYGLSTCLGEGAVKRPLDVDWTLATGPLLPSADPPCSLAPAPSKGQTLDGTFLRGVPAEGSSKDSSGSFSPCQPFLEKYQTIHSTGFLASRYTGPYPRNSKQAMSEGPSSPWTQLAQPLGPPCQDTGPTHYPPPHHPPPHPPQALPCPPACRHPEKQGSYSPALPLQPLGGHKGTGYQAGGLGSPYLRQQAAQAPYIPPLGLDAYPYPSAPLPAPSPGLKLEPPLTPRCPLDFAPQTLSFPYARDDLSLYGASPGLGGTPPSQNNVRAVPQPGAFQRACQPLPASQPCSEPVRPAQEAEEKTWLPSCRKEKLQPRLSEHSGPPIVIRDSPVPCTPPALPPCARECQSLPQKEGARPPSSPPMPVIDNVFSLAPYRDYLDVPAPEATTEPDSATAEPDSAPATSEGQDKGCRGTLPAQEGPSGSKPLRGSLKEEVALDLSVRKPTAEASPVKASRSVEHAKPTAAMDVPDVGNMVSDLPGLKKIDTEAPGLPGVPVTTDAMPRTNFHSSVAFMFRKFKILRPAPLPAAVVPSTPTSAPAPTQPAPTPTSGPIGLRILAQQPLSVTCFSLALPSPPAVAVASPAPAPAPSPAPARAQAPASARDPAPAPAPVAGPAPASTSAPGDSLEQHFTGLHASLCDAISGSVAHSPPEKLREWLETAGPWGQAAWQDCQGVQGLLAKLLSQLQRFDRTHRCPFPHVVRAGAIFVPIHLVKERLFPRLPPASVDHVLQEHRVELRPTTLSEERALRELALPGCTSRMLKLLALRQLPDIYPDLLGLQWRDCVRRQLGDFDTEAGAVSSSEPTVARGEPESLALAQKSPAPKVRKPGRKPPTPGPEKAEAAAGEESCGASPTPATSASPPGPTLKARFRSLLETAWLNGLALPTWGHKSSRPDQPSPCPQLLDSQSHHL
inactive: alvocidib -0.04 | Tubastatin A -0.188 | [1] -0.031 | [2] 0.089 | encorafenib 0.047 | [3] 0.059 | alisertib 0.036 | gefitinib -0.067

B3GALT6 (UniProt Q96L58)
inactive: Tubastatin A 0.051 | [1] -0.025 | [2] 0.059

CARHSP1 (UniProt H3BNU9)
inactive: alvocidib -0.027 | alisertib -0.107 | [4] -0.003 | gefitinib -0.213

CEP57L1 (UniProt Q8IYX8)
inactive: alvocidib -0.024 | Tubastatin A -0.143 | [1] 0.141 | [2] -0.09 | encorafenib 0.118 | [3] -0.023 | alisertib -0.003 | gefitinib -0.038

CAPNS1 (UniProt U3KPR7)
inactive: alisertib -0.069 | [4] 0.024 | gefitinib 0.165

CEP295 isoform 3 (UniProt Q9C0D2)
UniProt Q9C0D2, sequence (Q9C0D2 whole entry, looked up): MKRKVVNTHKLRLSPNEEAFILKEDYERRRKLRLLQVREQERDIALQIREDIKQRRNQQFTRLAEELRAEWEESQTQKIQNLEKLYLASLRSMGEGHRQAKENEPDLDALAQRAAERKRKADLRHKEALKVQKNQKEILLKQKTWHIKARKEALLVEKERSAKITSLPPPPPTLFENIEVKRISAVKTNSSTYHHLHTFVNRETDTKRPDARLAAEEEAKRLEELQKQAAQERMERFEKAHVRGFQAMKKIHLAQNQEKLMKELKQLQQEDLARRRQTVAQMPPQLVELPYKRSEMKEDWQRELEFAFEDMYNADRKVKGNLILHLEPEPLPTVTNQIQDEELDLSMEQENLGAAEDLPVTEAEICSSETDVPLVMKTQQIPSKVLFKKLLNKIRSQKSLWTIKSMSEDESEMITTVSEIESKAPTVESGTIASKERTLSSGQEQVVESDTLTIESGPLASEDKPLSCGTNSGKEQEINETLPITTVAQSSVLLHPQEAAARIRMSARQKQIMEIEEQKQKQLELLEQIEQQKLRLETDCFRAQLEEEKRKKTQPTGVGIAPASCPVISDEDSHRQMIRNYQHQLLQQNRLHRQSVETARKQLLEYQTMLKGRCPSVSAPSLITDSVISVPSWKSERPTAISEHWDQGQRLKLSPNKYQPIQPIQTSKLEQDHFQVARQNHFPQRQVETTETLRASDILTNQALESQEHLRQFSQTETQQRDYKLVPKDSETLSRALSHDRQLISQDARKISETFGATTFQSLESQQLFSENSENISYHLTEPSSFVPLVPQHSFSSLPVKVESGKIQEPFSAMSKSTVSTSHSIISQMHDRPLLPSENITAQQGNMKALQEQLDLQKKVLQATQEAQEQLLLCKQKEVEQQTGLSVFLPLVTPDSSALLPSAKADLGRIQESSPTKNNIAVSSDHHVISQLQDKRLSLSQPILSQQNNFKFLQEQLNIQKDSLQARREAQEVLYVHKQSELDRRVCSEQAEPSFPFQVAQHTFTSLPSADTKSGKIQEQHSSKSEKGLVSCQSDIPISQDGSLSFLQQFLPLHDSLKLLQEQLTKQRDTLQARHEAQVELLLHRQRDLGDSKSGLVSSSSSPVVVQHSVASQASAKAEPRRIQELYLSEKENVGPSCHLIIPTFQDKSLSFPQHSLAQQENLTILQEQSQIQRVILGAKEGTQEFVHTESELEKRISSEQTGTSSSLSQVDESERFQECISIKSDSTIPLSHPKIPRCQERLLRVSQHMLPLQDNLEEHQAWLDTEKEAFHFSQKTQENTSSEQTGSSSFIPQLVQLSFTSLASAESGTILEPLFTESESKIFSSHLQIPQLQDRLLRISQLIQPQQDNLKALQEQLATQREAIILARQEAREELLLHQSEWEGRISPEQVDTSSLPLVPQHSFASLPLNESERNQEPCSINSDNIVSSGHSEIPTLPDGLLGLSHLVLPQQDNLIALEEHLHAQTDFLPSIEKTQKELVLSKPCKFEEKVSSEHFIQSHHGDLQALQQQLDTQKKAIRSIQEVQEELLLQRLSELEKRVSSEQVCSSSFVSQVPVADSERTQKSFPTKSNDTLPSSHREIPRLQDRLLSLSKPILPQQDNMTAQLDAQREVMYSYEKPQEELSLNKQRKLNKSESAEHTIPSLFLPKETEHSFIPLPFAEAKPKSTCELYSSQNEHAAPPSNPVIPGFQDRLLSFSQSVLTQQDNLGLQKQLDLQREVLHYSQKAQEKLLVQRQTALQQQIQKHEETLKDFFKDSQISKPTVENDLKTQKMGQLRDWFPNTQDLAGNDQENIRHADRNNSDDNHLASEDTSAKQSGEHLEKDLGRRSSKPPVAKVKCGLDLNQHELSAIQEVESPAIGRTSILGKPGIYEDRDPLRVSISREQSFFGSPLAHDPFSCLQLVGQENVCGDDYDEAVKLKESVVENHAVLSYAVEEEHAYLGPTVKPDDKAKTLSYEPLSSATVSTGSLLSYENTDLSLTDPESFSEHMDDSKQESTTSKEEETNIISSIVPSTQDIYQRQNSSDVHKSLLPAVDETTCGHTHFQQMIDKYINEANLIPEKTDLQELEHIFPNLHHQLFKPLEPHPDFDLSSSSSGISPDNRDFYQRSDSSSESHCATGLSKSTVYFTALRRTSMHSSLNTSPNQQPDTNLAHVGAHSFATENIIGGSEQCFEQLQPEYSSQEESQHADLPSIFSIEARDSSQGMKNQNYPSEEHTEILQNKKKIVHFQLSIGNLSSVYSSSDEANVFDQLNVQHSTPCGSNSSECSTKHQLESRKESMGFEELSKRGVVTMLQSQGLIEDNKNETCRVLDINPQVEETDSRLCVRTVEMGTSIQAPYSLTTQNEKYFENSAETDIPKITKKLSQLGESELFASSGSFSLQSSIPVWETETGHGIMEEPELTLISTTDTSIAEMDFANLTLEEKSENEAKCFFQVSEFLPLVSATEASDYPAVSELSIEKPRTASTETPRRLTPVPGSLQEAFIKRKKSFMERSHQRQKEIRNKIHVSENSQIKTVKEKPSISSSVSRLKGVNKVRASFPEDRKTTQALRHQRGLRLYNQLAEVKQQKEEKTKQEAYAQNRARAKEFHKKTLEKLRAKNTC
inactive: alvocidib -0.039 | Tubastatin A -0.099 | [1] -0.029 | encorafenib -0.154 | [3] 0.149 | alisertib 0.018 | [4] -0.016 | gefitinib -0.041

CDK16 isoform 2 (UniProt Q00536)
inactive: Tubastatin A 0.029 | [1] 0.05 | defactinib 0.285 | [2] 0.106 | encorafenib 0.04 | [3] -0.024 | alisertib -0.014 | [4] 0.008 | gefitinib -0.026

CHD4, A0A2R8Y521
inactive: Tubastatin A -0.117 | [2] 0.155 | encorafenib 0.046 | [3] -0.086 | alisertib 0.133 | [4] -0.454 | gefitinib 0.167

CCAR2 (UniProt G3V119)
inactive: [4] -0.032

CAPNS1 (UniProt K7ES78)
inactive: Tubastatin A -0.074 | [1] 0.001 | defactinib 0.035 | [2] -0.068 | [4] -0.083

C6orf120 (UniProt Q7Z4R8)
UniProt Q7Z4R8, sequence (Q7Z4R8 whole entry, looked up): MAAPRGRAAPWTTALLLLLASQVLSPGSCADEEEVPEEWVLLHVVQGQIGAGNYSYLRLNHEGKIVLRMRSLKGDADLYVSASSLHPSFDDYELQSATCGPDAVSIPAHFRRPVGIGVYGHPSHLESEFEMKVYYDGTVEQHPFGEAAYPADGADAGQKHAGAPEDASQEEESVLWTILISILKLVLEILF
inactive: alvocidib 0.096 | [1] 0.031 | [2] 0.066 | [4] -0.026

CDK11A (UniProt Q9UQ88)
inactive: alvocidib 0.077 | Tubastatin A -0.172 | [1] -0.011 | [2] 0.023 | alisertib -0.023 | [4] -0.037 | gefitinib 0

— the supplement of paper PMC10849652
